Screening results from PubChem BioAssay.
C diff HTS = C. difficile growth inhibition. growth activity, negative = inhibition, % at 16 µg/mL (by protocol). AID 1259249. 86,000 compounds, 0.25% hits. Clostridium difficile clinical isolate growth, OD600, 24 h; hits give low values;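 active means mean growth activity at or below -80% and every replicate also at or below -80%; inconclusive means mean at or below -80% but some replicate above -80%; inactive means mean growth activity above -80%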;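 further: 0% = DMSO wells and -100% = levofloxacin 16 µg/mL wells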
Pf Dd2 growth = P. falciparum Dd2 growth inhibition. SYBR Green, 72 h; hits give low values. AID 1159554. activity change, % at 10 µM. 94,000 compounds, 2.3% hits; in the data active means activity change below about -80%; inconclusive means no clear call, values can overlap the other calls
T cruzi growth-1 = inhibitors of T. cruzi proliferation | AID 624255 | 77,000 compounds, 5.9% hits | inhibition, % at 8.34 µM | T. cruzi beta-gal in NIH3T3, GalScreen luminescence, 90 h;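 active means mean inhibition above about 93%, with at least 55% of replicates each passing it, limit read from the data, passing the limit was not always enough; inconclusive means only one of those two conditions holds; inactive means neither condition holds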
T cruzi growth-2 = Trypanosoma cruzi proliferation inhibition; shares compounds with T cruzi growth-1; T. cruzi beta-gal in NIH3T3, GalScreen luminescence, 90 h; inhibition, % at 8.35 µM; 5,600 compounds, 72% hits; AID 651739;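 active means mean replicate inhibition above about 95% and at least 55% of replicates individually reaching it, limit read from the data; inconclusive means only one of the two criteria is met; inactive means neither criterion is met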
T cruzi growth-3 = Trypanosoma cruzi proliferation inhibition | shares compounds with T cruzi growth-1 | T. cruzi beta-gal in NIH3T3, GalScreen luminescence, 90 h | inhibition, % at 2.09 µM | 5,600 compounds, 21% hits | AID 651740;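 active means mean inhibition above about 95%, with at least 55% of replicates also reaching it, limit read from the data; inconclusive means meets just one of the two conditions; inactive means meets neither condition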;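 further: plate controls were neutral control median for no effect and positive control median for full effect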
3T3 cytotox = kills mouse NIH/3T3 fibroblasts; shares compounds with T cruzi growth-1; NIH/3T3 viability, CellTiter-Glo ATP luminescence, 90 h; cytotoxicity (signal decrease), % at 8.35 µM; 5,600 compounds, 14% hits; AID 651742;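 active means mean signal decrease across replicates above about 35% based on untreated-well scatter, with enough replicates individually passing, limit read from the data; inconclusive means no rule stated though some were filed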;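 further: 0% = median of neutral control wells and 100% = median of positive control wells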
3T3 cytotox 2 = cytotoxicity in mouse NIH/3T3 fibroblasts | shares compounds with T cruzi growth-1 | NIH/3T3 viability, CellTiter-Glo ATP luminescence, 90 h | inhibition, % at 24.9 µM | 5,600 compounds, 56% hits | AID 651744;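 active means mean loss of cell viability signal at or above a set limit, and enough replicates individually reaching it; inconclusive means meets only the mean limit or only the replicate share; inactive means meets neither condition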;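 further: 0% = median of neutral control wells and 100% = median of positive control wells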
The depositor's hits bear a star; ? = inconclusive; / = not tested or not shown. An excerpt weighted towards active compounds, which were near 6.8% of everything screened.

SMILES	C diff HTS	Pf Dd2 growth	T cruzi growth-1	T cruzi growth-2	T cruzi growth-3	3T3 cytotox	3T3 cytotox 2
O=S(=O)(c1ccccc1)N1CCCCN2[C@H](C1)[C@H](c1ccc(C#Cc3cccnc3)cc1)[C@@H]2CO	22	-56	114*	105*	67	15	49*
COc1ccccc1CNC(=O)C[C@@H]1C[C@H]2c3cc(NC(=O)Nc4ccc(C(F)(F)F)cc4)ccc3O[C@H]2[C@H](CO)O1	1	-53	88	/	/	/	/
C[C@@H]1CN([C@@H](C)CO)C(=O)c2cc(NS(=O)(=O)c3ccc(F)cc3)ccc2O[C@H]1CN(C)S(=O)(=O)c1ccc(Cl)cc1	-7	-15	35	/	/	/	/
C[C@H]1CN([C@@H](C)CO)C(=O)c2c(c3ccccc3n2C)-c2ccccc2CO[C@H]1CN(C)Cc1ccncc1	/	13	-10	/	/	/	/
C[C@H](CO)N1C[C@H](C)[C@H](CN(C)Cc2ccc(C(F)(F)F)cc2)Oc2ccc(NC(=O)Cc3cn(C)c4ccccc34)cc2CC1=O	5	-34	101*	107*	19	20	?
C/C=C/c1ccc2c(c1)O[C@@H](CN(C)C(=O)Nc1ccc(C(F)(F)F)cc1)[C@@H](C)CN([C@H](C)CO)S2(=O)=O	10	-29	110*	101*	81	59*	52*
C[C@H](CO)N1C[C@H](C)[C@H](CN(C)Cc2ccncc2)Oc2c(NC(=O)Nc3ccccc3)cccc2C1=O	4	14	26	/	/	/	/
N#Cc1ccc(-c2ccc3c(c2)[C@H]2[C@H](CCN2C(=O)C2CCC2)[C@@H](CO)N3)cc1	-3	-55	/	/	/	/	/
O=C(C[C@@H]1CC[C@H]2[C@@H](COC[C@H](O)CN2Cc2cc(F)ccc2F)O1)NCc1ccccc1	/	2	91	/	/	/	/
O=C(C[C@H]1C=C[C@@H](NC(=O)Nc2ccccc2F)[C@H](CO)O1)NCc1ccc(F)cc1	3	-9	5	/	/	/	/
C[C@@H]1CN([C@@H](C)CO)S(=O)(=O)c2ccc(-c3ccncc3)cc2O[C@@H]1CN(C)Cc1cncnc1	1	35	89	/	/	/	/
C[C@@H]1CCCCO[C@H](CN(C)Cc2ccc3c(c2)OCO3)[C@@H](C)CN([C@@H](C)CO)C(=O)c2cc(NS(=O)(=O)c3ccc(Cl)cc3)ccc2O1	/	-61	?	95*	108*	?	103*
C[C@@H]1CN([C@H](C)CO)S(=O)(=O)c2ccc(C#CCC3CCCC3)cc2O[C@@H]1CN(C)C(=O)c1ccccn1	5	-59	110*	100*	29	51*	104*
C[C@H](NC(=O)[C@@H]1[C@@H](CO)[C@@H]2Cn3c(cccc3=O)[C@@H]2N1S(C)(=O)=O)c1ccccc1	-2	/	-23	/	/	/	/
C[C@@H]1CN([C@@H](C)CO)S(=O)(=O)c2ccc(/C=C/c3ccccc3)cc2O[C@@H]1CN(C)C(=O)Nc1cccc(F)c1	5	-54	127*	101*	105*	?	29*
C[C@@H]1CN([C@H](C)CO)C(=O)c2cccc(NC(=O)c3nc4ccccc4s3)c2O[C@H]1CN(C)Cc1ccc(Cl)c(Cl)c1	2	-55	94	/	/	/	/
COc1ccc(C#Cc2cnc3c(c2)C(=O)N([C@@H](C)CO)C[C@H](C)[C@@H](CN(C)C(=O)Nc2cccc(OC)c2)O3)cc1	-7	-5	42	/	/	/	/
COc1ccc2c3c(n(C)c2c1)[C@H](CO)N(C(=O)C1CCOCC1)CC31CCN(C(=O)C2CCOCC2)CC1	-6	6	/	/	/	/	/
C[C@@H]1CCCCO[C@@H](CN(C)S(C)(=O)=O)[C@@H](C)CN([C@H](C)CO)C(=O)c2cc(NC(=O)CCCN(C)C)ccc2O1	-1	/	4	/	/	/	/
CC(C)NC(=O)N(C)C[C@@H]1OCCCC[C@H](C)Oc2ccc(NC(=O)Nc3ccc(C(F)(F)F)cc3)cc2C(=O)N([C@@H](C)CO)C[C@@H]1C	-9	-47	?	109*	78	12	-1
COc1ccc(S(=O)(=O)N(C)C[C@H]2OCCCC[C@H](C)Oc3ccc(NC(=O)Cc4ccccc4)cc3C(=O)N([C@@H](C)CO)C[C@@H]2C)cc1	0	-83*	?	107*	43	-10	-18
C[C@H]1CCCCO[C@H](CN(C)C(=O)Nc2ccc(C(F)(F)F)cc2)[C@@H](C)CN([C@@H](C)CO)C(=O)c2cc(NS(C)(=O)=O)ccc2O1	4	-45	97*	113*	35	12	51*
COCC(=O)N1CC(=O)N2[C@H](CO)[C@H](c3ccc(C#Cc4cccnc4)cc3)[C@@H]2C1	1	17	/	/	/	/	/
Cc1noc(C)c1S(=O)(=O)N(C)C[C@H]1Oc2ccc(NC(=O)C3CC3)cc2CC(=O)N([C@@H](C)CO)C[C@H]1C	-9	43	4	/	/	/	/
C/C=C/c1ccc2c(c1)O[C@@H](CN(C)C(=O)C1CCC1)[C@H](C)CN([C@H](C)CO)S2(=O)=O	/	-21	-8	/	/	/	/
SMILES	C diff HTS	Pf Dd2 growth	T cruzi growth-1	T cruzi growth-2	T cruzi growth-3	3T3 cytotox	3T3 cytotox 2
CO[C@@H](CN(C)C(=O)Nc1ccc(F)cc1)[C@H](C)CN(Cc1ccccc1Cl)[C@H](C)CO	/	-16	-78	/	/	/	/
C[C@@H]1CCCCO[C@H](CN(C)S(=O)(=O)c2ccc(F)cc2)[C@@H](C)CN([C@@H](C)CO)C(=O)c2cc(NC(=O)C3CCCCC3)ccc2O1	1	-75	75	/	/	/	/
C[C@H]1CCCCO[C@@H](CN(C)C(=O)CCCN(C)C)[C@@H](C)CN([C@@H](C)CO)C(=O)c2cc(NC(=O)c3ccncc3)ccc2O1	-3	46	/	/	/	/	/
COc1ccc2c3c(n(C)c2c1)[C@H](CO)N(C(=O)Nc1ccc(F)cc1)CC31CN(S(=O)(=O)c2cccs2)C1	/	7	/	/	/	/	/
CNC[C@@H]1OCCCC[C@@H](C)Oc2ccc(NC(=O)Cc3ccccc3)cc2C(=O)N([C@H](C)CO)C[C@@H]1C	1	/	-12	/	/	/	/
CCS(=O)(=O)N1[C@H](CO)[C@@H](c2ccc(C#Cc3ccccc3F)cc2)[C@@H]1C#N	-3	-63	?	107*	109*	-1	5
CN1c2ccc(Br)cc2[C@H]2[C@H](CCN2S(=O)(=O)c2ccc(F)cc2)[C@H]1CO	-3	20	68	/	/	/	/
COc1ccc2c3c([nH]c2c1)[C@@H](CO)N(Cc1ccccc1)CC31CCN(C)CC1	9	-30	/	/	/	/	/
